Bioassay records as filed in PubChem BioAssay.
AI-2 QS mod = modulators of Vibrio harveyi AI-2 quorum sensing system | Vibrio harveyi JMH597 AI-2 luminescence/OD600 ratio, 9 h; active compounds read low; strain lacks LuxN and CqsS sensors; 0 = neutral-control median | activity change, % at 7.5 µM | actives 0.4% (n = 300,000); in the data active means activity change below about -75%, passing the limit was not always enough; inconclusive means no clear call, values can overlap the other calls;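 further: luminescence divided by OD600 gain over 9 h not by final OD600 alone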
Hsp70 act = Hsp70 transcriptional activation, primary screen | HeLa Hsp70 promoter luciferase reporter, luminescence; scaled: vehicle 0, proteasome-inhibitor control 100% | activation, % at 10 µM | actives 0.04% (n = 200,000) | AID 1203;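 active means activation above the mean across all tested compounds plus 3 SD, cutoff set per campaign, cut at about 5.5% in these data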;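 further: 100% = MG132 at 30 µM as the positive control and 0% = DMSO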
S1P4 antagonist = blocks the human S1P4 receptor | AID 1510 | O95977 | actives 0.26% (n = 220,000) | inhibition, % at 4.98 µM | S1P4-expressing cells, antagonist mode, reporter read-out; in the data active means inhibition above about 29%;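 further: 0% = wells stimulated with agonist and 100% = vehicle wells without agonist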
S1P3 antag = blocks the human S1P3 receptor; CHO S1P3 NFAT-BLA reporter, FRET fluorescence, antagonist mode; actives 0.27% (n = 170,000); inhibition, % at 4.98 µM;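 active means inhibition above the plate cutoff, the mean inhibition of test wells on that plate plus 3 SD, cut at about 28% in these data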;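 further: cells challenged with S1P at its EC80 of 0.8 µM; blue over green emission ratio from cleaved BLA substrate after 4 h stimulation; 0% = S1P-stimulated wells and 100% = unstimulated DMSO-only wells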
Target sequence (Q99500 whole entry, looked up): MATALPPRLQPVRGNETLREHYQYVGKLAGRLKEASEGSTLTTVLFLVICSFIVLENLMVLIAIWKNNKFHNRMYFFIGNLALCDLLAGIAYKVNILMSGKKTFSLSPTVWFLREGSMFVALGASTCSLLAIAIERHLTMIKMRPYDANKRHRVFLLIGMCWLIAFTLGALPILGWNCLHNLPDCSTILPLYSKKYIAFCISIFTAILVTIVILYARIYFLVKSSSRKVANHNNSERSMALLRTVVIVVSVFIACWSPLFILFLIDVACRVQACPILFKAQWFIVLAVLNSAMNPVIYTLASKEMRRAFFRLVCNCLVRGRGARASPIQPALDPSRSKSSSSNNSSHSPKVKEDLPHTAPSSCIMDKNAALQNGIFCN
S1P4 ag = agonists of human S1P4 receptor; O95977; S1P4-expressing cell line, agonist reporter assay; activation, % at 4.98 µM; actives 0.35% (n = 220,000); in the data active means activation above about 11%;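 further: 0% = DMSO vehicle and 100% = reference agonist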
JMH597 growth = retest: blocks Vibrio harveyi JMH597 growth; actives 1% (n = 750); growth inhibition, % at 7.5 µM; shares compounds with AI-2 QS mod; OD600 absorbance, 9 h; lacks LuxN and CqsS sensors;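 active means every replicate shows growth inhibition above 50%; inconclusive means at least half, but not all, replicates pass that cutoff; inactive means fewer than half of replicates pass it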
BB721 const-QS lum = retest counter-screen: lowers luminescence of constitutive-QS Vibrio harveyi BB721; actives 95% (n = 750); shares compounds with AI-2 QS mod; inhibition, % at 7.5 µM; 9 h;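 active means inhibition above about 80% in every replicate, not just on average, limit read from the data; inconclusive means at least half of replicates past the limit, but not all; inactive means fewer than half of replicates past the limit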
BB721 growth rt = retest Vibrio harveyi BB721 growth inhibition; shares compounds with AI-2 QS mod; OD600 absorbance, 9 h; growth inhibition, % at 7.5 µM; actives 3% (n = 750); AID 2728;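 active means every replicate shows growth inhibition above 50%; inconclusive means at least half but not all replicates above 50% inhibition; inactive means under half of replicates above 50% inhibition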
JMH597 AI-2 mod = Vibrio harveyi AI-2 signaling luminescence modulation – JMH597 strain, confirmation; shares compounds with AI-2 QS mod; Vibrio harveyi JMH597 AI-2 quorum sensing luminescence, 9 h; luxN and CqsS knockout, AI-2 only; inhibition, % at 7.5 µM; actives 97% (n = 750); AID 2736;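 active means every replicate shows more than 75% inhibition of signal versus neutral control wells; inconclusive means half to three quarters of replicates exceed 75% inhibition; inactive means fewer than half of replicates exceed 75% inhibition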
* = called active by the depositor; ? = inconclusive; · = no result shown. Rows were chosen to be rich in hits. Some 0.97% of all compounds tested hit in one or more screens of this group.

SMILES	AI-2 QS mod	Hsp70 act	S1P4 antagonist	S1P3 antag	S1P4 ag	JMH597 growth	BB721 const-QS lum	BB721 growth rt	JMH597 AI-2 mod
Nc1nc(NCc2ccccc2)nc(-c2ccccc2)n1	-82*	0	-11	-25	6	-25	87*	-37	92*
O=[N+]([O-])c1ccccc1N/N=C\c1ccccc1Cl	8	0	-36	·	-1	·	·	·	·
O=C(O)c1ccccc1C(=O)Nc1cc(-c2ccccc2)[nH]n1	29	·	·	·	·	·	·	·	·
Cc1ccc(C)c(NC(=O)CN(C)S(=O)(=O)c2cccc3cccnc23)c1	9	·	10	0	0	·	·	·	·
COc1ccc(OC)c(NC(=O)C2CCCNC2=O)c1 (stereo not drawn)	21	0	3	-3	-3	·	·	·	·
CCC(C(=O)OCC(=O)Nc1ccc(C(N)=O)cc1)c1ccccc1 (stereo not drawn)	11	0	4	6	1	·	·	·	·
COc1ccc(S(=O)(=O)N2CCC(NC(=O)c3cccnc3)CC2)cc1	13	·	·	·	·	·	·	·	·
C[C@H]1c2cccc(O)c2C(O)=C2C(=O)[C@]3(O)C(O)=C(C(N)=O)C(=O)[C@@H](N(C)C)[C@@H]3[C@@H](O)[C@@H]21	-65	·	·	·	·	·	·	·	·
O=C(NCCc1c[nH]c2ccccc12)C(=O)c1c[nH]c2ccccc12	-90*	·	·	·	·	25	96*	6	97*
O=C(Nc1ccc(Cc2ccncc2)cc1)c1ccc(Br)o1	-81*	0	-8	9	-1	-13	88*	-47	94*
CCc1nn(CC(=O)Nc2ccc(Br)c(C)c2)c(=N)s1	-95*	0	-14	-23	-2	29	99*	6	99*
Oc1ccc(Cl)cc1CNc1nccs1	-79*	·	·	·	·	26	92*	38	92*
Cc1ccc(NC(=O)Cn2nc(C)c3ccccc3c2=O)cc1	-85*	0	6	·	-1	11	97*	-4	98*
O=C(/C=C/c1ccccc1Cl)Nn1cnc2ccccc2c1=O	-78*	0	-18	-6	1	19	96*	0	98*
COc1ccc(CN=Cc2c(O)[nH]c3ccccc23)cc1	-90*	0	-28	21	4	22	96*	3	97*
Cc1ccccc1Nc1ncnc2c1cnn2C	-1	·	·	·	·	·	·	·	·
CCOc1ccccc1NC(=O)COC(=O)CC(NC(N)=O)c1ccc(Cl)cc1 (stereo not drawn)	1	0	-3	-11	1	·	·	·	·
CCc1ccc(OCC(=O)Nc2ccncc2)c(Br)c1	-81*	·	·	·	·	30	?	-22	100*
NC(=S)Nc1cc(Cl)cc(Cl)c1	-82*	·	-7	-8	0	-12	65	-22	?
CCOc1ccc(S(=O)(=O)NCCCN2CCCC2=O)cc1	16	0	-11	-6	2	·	·	·	·
CCOc1ccc(S(=O)(=O)NCc2cccnc2)cc1C(C)C	19	·	·	·	·	·	·	·	·
CCOc1ccc(NC(=O)CN2C(=O)NC(CCSC)C2=O)cc1 (stereo not drawn)	-79*	0	0	-2	1	8	91*	7	94*
Cc1cc(NS(=O)(=O)c2ccc(NC(=O)CCc3ccccc3)cc2)no1	-91*	0	1	-6	0	21	95*	17	97*
COc1ccccc1CN(C(=O)CNC(=O)c1ccco1)C(C(=O)NCC1CCCO1)c1ccccc1 (stereo not drawn)	17	·	·	·	·	·	·	·	·
Cc1cc(C)c[n+](C(C)C(=O)c2ccc(Cl)cc2)c1 (stereo not drawn)	31	·	·	·	·	·	·	·	·
SMILES	AI-2 QS mod	Hsp70 act	S1P4 antagonist	S1P3 antag	S1P4 ag	JMH597 growth	BB721 const-QS lum	BB721 growth rt	JMH597 AI-2 mod
Cc1ccccc1C(=O)OCc1nnc(-c2ccc(Cl)cc2)o1	?	0	-7	2	1	-1	91*	-12	93*
O=C(CCCC(=O)N(c1ccc(F)cc1)C(C(=O)NC1CCCC1)c1ccc(O)cc1)Nc1ccccn1 (stereo not drawn)	0	·	·	·	·	·	·	·	·
Cc1ccc(-c2ccc(/C=N/NC(N)=S)o2)cc1	-87*	·	15	-2	-1	24	90*	?	92*
O=C(CCCn1nnc(-c2cccnc2)n1)c1ccc(F)cc1	-80*	0	-27	-6	2	0	92*	-11	95*
COC(=O)c1cccc(NC(=O)Cn2cnc3ccccc3c2=O)c1	-94*	0	0	8	0	12	99*	1	99*
CN(CC(=O)Nc1ccc(Cl)c(C(F)(F)F)c1)C(=O)c1cccs1	-89*	·	·	·	·	24	98*	25	98*
C(=N\NCc1ccccc1)/c1ccc2ncccc2c1	-95*	·	12	2	-1	0	98*	-7	99*
Clc1ccc(OCc2cc(-c3ccccc3)no2)c(Cl)c1	26	0	-8	·	-2	·	·	·	·
CC(C)N1CC(C(=O)Nc2ccc(F)c(Cl)c2)CC1=O (stereo not drawn)	14	·	·	·	·	·	·	·	·
CCc1ccc(OCC(=O)O/N=C(\N)c2cccnc2)cc1	-92*	·	-21	-8	-1	11	95*	-3	96*
CC(C)(C)c1ccc(OCc2ccc(C(=O)NCc3cccnc3)o2)cc1	23	0	-3	3	-2	·	·	·	·
COc1ccc(Cc2nc(-c3ccccc3)no2)cc1	-93*	0	3	4	1	13	98*	-44	98*
CCOC(=O)c1csc(NC(=O)C2=COCCO2)n1	14	·	·	·	·	·	·	·	·
CCCCc1ccc(NC(=O)CSc2nc3ncccc3[nH]2)cc1	-88*	·	·	·	·	3	93*	7	96*
CCOc1ccc(Nc2cc(C)c3ccccc3n2)cc1	14	·	·	·	·	·	·	·	·
O=C(NCc1ccccc1)c1cc(-c2cccc(O)c2)on1	-82*	0	27	-13	0	-15	88*	-14	92*
CCOc1ccccc1NC(=O)CNC(=O)CNC(=O)Cc1ccccc1	12	·	·	·	·	·	·	·	·
O=c1c2ccccc2cnn1Cc1n[nH]c(=S)n1-c1ccccc1	28	0	-10	2	1	·	·	·	·
COc1ccc(NS(=O)(=O)c2cccc(C(=O)OCC(=O)NC3CC3)c2)cc1	17	·	·	·	·	·	·	·	·
C=CCC(O)(CC=C)C(C)N (stereo not drawn)	25	0	-8	-5	3	·	·	·	·
COc1ccc2oc(C(=O)OCC(=O)N(Cc3ccccc3)C(C)(C)C)c(C)c2c1	20	·	·	·	·	·	·	·	·
Cc1c(CN2CCC(n3nccc3NC(=O)C3CC3)CC2)[nH]c2ccccc12	-15	·	·	·	·	·	·	·	·
Cc1cc(=O)oc2cc(OCC3CC(c4ccc(Br)cc4)=NO3)ccc12 (stereo not drawn)	·	0	2	·	-2	·	·	·	·
O=C(/C=C/c1ccccc1[N+](=O)[O-])NCc1ccc(Cl)cc1	?	-1	7	-6	0	-4	91*	10	93*
